# Values without a mark were called inactive.
# Legend:
# Assay in all cases: log2 ratio of Biotin-Ahx-Ub-VS probe labelling (fragment/DMSO); higher = less target engagement (more negative = stronger competition), active = hit call of the paper (q ≤ 0.05, log2 ratio ≤ -1)
# Settings in all cases: compound concentration: 200 uM; treatment time: 3 h
# USP19 = target: T1, USP19 (UniProt O94966)
# T1 sequence (whole entry): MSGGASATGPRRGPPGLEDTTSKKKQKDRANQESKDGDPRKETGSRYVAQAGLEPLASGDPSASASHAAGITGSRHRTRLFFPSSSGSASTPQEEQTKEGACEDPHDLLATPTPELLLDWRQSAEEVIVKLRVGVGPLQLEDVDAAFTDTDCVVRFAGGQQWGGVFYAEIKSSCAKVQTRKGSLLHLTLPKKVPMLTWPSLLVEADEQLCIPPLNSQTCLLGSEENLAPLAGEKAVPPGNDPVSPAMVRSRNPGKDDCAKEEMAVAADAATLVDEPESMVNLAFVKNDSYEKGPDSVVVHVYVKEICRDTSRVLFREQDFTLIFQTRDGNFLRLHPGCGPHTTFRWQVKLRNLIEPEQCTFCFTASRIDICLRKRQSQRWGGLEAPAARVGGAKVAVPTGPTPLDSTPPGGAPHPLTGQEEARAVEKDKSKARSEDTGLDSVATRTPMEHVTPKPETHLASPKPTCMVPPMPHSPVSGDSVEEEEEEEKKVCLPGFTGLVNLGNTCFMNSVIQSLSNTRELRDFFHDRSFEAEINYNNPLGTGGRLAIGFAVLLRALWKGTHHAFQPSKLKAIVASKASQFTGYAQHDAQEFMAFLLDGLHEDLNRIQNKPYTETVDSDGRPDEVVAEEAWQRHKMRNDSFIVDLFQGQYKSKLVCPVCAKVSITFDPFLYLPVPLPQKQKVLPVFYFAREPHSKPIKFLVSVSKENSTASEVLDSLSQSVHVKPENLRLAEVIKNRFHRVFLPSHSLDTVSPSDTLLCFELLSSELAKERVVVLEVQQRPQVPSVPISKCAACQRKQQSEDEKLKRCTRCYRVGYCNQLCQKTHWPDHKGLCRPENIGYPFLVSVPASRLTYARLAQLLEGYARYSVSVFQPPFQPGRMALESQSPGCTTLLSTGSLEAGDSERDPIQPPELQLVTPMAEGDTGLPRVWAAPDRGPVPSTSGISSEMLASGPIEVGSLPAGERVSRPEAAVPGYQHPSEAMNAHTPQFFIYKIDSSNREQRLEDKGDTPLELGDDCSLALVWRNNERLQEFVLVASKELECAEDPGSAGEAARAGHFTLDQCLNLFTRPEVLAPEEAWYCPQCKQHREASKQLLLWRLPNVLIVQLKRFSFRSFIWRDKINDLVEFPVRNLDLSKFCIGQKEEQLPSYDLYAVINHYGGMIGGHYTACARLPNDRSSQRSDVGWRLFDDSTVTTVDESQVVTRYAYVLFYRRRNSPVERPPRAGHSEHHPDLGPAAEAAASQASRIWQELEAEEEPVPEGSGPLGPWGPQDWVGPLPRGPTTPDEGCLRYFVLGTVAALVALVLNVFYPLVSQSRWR
# Procedure, shortened: (§1)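 HEK293T lysate, 495 µg per sample in Tris/CHAPS/IGEPAL buffer with protease inhibitors, was treated in triplicate with fragment at 200 µM or vehicle for 3 h and then with Biotin-Ahx-Ub-VS at 0.5 µM final for 1 h. Labelled DUBs were NeutrAvidin-enriched, digested with LysC and trypsin, and run by diaPASEF LC-MS/MS. Spectronaut label-free quantities were global-median-normalised, and values are average log2 fragment/vehicle ratios by unpaired t-test on proteins with ≥2 unique peptides.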
# USP22 = target: T2, USP22 (UniProt Q9UPT9)
# T2 sequence (whole entry): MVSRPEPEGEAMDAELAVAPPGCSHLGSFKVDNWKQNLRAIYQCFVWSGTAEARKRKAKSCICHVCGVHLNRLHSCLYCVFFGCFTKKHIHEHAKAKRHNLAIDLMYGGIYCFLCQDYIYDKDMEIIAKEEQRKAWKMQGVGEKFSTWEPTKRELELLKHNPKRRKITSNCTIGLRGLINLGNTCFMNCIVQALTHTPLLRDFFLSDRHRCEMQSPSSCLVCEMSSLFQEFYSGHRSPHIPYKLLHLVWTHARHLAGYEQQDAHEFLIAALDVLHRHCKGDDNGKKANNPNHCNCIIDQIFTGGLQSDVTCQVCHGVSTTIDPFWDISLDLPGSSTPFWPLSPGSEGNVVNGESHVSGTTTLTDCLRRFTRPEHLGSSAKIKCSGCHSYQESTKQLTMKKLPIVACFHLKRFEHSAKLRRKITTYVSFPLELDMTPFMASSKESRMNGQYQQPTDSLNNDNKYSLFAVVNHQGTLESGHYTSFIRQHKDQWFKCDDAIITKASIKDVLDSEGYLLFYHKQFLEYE
# Procedure, shortened: as §1
# USP24 = USP24 (UniProt Q9UPU5)
# Sequence of USP24 (Q9UPU5 whole entry): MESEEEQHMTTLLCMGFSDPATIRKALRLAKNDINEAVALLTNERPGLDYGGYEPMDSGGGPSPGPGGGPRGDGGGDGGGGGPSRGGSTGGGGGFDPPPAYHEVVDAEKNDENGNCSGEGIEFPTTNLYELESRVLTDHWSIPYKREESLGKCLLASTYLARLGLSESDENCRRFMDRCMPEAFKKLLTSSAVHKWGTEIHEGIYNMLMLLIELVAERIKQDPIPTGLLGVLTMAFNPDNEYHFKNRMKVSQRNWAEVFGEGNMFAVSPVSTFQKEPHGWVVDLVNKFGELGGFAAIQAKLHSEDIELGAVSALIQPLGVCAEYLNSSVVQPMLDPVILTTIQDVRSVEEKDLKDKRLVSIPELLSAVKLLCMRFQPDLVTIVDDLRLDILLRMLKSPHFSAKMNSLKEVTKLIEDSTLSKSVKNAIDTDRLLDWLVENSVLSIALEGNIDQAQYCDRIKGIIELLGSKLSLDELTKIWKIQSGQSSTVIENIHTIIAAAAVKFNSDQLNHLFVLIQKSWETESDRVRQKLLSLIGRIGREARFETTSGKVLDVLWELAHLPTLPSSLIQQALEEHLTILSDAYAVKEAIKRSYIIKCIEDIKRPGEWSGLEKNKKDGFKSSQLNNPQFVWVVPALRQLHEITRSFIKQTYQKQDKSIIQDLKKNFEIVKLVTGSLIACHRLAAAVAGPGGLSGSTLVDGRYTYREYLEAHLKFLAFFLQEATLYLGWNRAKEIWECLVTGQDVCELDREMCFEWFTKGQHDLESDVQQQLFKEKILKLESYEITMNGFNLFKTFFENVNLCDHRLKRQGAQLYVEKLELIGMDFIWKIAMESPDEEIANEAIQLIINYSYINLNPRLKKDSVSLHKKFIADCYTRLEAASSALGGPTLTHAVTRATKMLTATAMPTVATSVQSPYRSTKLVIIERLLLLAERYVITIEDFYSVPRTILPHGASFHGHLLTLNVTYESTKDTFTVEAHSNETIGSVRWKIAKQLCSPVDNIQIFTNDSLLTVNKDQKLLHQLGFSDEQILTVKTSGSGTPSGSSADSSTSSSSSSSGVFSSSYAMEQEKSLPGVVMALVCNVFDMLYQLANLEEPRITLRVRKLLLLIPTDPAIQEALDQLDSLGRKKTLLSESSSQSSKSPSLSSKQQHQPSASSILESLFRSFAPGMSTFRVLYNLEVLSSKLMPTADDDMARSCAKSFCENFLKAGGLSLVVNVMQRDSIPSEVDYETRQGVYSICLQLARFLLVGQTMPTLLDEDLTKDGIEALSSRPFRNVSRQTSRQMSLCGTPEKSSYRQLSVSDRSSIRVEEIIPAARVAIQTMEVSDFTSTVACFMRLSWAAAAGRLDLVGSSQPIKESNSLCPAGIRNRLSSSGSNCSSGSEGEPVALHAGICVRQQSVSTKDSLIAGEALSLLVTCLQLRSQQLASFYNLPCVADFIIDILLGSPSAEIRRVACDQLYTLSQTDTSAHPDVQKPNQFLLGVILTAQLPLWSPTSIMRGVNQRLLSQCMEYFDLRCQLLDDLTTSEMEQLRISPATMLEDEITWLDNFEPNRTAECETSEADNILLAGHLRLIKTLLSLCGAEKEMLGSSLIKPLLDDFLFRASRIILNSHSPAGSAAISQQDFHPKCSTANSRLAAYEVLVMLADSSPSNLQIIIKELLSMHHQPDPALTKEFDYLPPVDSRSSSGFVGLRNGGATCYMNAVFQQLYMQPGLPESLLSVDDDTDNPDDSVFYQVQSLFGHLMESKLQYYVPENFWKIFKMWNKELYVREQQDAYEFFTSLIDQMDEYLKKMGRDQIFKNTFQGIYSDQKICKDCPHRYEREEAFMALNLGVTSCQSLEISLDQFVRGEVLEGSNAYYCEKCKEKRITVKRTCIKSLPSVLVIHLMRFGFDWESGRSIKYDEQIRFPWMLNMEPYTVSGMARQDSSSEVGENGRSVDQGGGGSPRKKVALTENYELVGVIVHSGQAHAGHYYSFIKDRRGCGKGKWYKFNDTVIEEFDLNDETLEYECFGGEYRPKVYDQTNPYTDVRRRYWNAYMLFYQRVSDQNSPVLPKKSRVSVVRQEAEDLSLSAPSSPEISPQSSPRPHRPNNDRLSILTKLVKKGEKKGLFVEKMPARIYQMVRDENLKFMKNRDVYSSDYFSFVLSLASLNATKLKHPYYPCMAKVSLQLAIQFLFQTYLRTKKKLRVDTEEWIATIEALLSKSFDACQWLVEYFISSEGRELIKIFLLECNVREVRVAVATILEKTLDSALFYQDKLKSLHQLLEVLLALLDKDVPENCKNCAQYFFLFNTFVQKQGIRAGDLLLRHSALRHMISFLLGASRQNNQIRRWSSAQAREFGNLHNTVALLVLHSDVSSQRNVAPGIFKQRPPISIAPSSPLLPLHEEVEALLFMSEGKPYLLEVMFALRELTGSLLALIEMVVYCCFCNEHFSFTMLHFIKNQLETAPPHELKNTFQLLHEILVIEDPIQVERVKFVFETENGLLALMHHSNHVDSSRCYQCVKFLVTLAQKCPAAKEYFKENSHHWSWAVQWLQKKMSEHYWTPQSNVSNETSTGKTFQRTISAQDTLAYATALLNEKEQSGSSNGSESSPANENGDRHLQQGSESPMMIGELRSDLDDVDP
# Procedure, shortened: as §1
# USP25 = target: T3, USP25 (UniProt Q9UHP3)
# T3 sequence (whole entry): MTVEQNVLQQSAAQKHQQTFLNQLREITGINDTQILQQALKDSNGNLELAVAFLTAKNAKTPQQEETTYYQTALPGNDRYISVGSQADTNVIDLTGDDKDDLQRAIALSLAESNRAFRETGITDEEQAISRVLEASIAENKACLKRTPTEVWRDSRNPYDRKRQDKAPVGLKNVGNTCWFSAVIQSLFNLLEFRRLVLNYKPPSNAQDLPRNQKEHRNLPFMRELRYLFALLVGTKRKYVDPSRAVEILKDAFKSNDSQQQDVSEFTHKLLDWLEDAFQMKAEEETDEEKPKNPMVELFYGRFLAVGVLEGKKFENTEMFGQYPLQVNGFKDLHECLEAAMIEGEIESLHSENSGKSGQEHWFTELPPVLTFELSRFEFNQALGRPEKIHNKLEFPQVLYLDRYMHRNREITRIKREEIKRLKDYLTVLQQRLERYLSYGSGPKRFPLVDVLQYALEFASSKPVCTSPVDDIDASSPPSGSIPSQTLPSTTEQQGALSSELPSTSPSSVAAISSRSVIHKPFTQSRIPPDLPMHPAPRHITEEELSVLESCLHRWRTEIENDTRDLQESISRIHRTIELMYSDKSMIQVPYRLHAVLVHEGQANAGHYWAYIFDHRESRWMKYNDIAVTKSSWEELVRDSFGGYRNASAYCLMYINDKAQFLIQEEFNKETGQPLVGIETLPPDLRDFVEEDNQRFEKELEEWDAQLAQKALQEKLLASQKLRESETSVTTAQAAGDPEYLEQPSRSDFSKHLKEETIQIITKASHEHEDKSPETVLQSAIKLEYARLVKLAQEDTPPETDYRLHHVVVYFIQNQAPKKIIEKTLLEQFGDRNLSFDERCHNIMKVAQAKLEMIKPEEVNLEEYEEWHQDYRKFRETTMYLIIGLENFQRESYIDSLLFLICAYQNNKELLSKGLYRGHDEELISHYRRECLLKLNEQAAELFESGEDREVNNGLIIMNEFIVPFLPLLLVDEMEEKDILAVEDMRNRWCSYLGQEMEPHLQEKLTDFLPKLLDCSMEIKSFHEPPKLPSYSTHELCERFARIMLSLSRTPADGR
# Procedure, shortened: as §1
# USP28 = target: T4, USP28 (UniProt Q96RU2)
# T4 sequence (whole entry): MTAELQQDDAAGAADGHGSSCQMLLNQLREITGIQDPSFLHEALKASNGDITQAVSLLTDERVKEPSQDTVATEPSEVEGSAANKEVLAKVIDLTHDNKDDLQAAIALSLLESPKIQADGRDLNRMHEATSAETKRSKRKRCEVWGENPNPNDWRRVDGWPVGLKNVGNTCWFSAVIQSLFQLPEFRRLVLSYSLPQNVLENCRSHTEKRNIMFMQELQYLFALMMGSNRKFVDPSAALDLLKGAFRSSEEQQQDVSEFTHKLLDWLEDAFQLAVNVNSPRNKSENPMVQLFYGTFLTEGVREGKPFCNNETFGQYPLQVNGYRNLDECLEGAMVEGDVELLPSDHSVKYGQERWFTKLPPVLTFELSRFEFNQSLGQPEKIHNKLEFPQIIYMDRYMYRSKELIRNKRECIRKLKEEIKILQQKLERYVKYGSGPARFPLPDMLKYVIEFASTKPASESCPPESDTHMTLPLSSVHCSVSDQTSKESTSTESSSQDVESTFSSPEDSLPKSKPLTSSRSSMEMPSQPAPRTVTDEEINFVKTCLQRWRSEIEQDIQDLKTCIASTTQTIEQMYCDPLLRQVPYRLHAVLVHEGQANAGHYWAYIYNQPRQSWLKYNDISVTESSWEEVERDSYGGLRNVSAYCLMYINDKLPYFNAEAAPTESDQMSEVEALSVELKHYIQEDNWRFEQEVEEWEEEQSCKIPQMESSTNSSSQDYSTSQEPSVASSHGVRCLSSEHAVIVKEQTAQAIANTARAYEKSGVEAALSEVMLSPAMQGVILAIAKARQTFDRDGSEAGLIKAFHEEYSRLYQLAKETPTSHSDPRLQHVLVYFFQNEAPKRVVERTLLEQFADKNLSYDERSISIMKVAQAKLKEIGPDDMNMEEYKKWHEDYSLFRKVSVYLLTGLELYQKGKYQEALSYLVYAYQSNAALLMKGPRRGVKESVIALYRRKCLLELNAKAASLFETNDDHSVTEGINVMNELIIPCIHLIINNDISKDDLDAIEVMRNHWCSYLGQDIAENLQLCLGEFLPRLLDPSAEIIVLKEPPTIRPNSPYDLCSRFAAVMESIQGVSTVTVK
# Procedure, shortened: as §1
structure (smiles),measurement,setting,value
O=C(CCl)N[C@H]1CC[C@@H](CO)CC1,log2 ratio of Biotin-Ahx-Ub-VS probe labelling,USP19,-0.828
same,log2 ratio of Biotin-Ahx-Ub-VS probe labelling,USP22,-0.256
same,log2 ratio of Biotin-Ahx-Ub-VS probe labelling,USP24,-1.05 (active)
same,log2 ratio of Biotin-Ahx-Ub-VS probe labelling,USP25,-0.739
same,log2 ratio of Biotin-Ahx-Ub-VS probe labelling,USP28,-1.09 (active)
